From the supplement of paper PMC11732987, “Enantioselective OTUD7B fragment discovery through chemoproteomics screening and high-throughput optimisation” (Communications Chemistry, 2025)

Tests used:
Assay in all cases: log2 ratio of Biotin-Ahx-Ub-VS probe labelling (fragment/DMSO); higher = less target engagement (more negative = stronger competition), active = hit call of the paper (q ≤ 0.05, log2 ratio ≤ -1)
Settings in all cases: compound concentration: 200 uM; treatment time: 3 h
USP9X = USP9X (UniProt Q93008)
Outline: (§1)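 Fragment (200 µM) or vehicle was incubated for 3 h with triplicate HEK293T lysate samples of 495 µg, which were then treated with Biotin-Ahx-Ub-VS at 0.5 µM final for 1 h. Labelled DUBs were enriched on NeutrAvidin, digested with LysC and trypsin, and analysed by diaPASEF LC-MS/MS. Values are average log2 fragment/vehicle ratios from an unpaired t-test on global-median-normalised Spectronaut label-free quantities, using proteins with ≥2 unique peptides.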

UniProt O00487 = target: UniProt O00487
Outline: as §1

UniProt O00507 = target: UniProt O00507
Outline: as §1

UniProt P51784 = target: UniProt P51784
Outline: as §1

UniProt Q5T2D3 = target: T1, UniProt Q5T2D3
T1 sequence (whole entry): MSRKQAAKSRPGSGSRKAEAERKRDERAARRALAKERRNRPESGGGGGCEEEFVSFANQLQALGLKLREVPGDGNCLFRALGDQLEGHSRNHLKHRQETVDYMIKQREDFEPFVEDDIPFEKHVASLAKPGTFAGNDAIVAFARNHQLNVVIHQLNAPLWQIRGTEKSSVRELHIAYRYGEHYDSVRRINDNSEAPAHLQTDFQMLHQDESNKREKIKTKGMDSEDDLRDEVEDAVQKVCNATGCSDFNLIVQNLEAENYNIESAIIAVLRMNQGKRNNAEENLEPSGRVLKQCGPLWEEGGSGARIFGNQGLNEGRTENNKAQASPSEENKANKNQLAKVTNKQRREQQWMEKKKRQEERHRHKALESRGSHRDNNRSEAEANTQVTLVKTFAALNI
Outline: as §1

UniProt Q8TE49 = target: T2, UniProt Q8TE49
T2 sequence (whole entry): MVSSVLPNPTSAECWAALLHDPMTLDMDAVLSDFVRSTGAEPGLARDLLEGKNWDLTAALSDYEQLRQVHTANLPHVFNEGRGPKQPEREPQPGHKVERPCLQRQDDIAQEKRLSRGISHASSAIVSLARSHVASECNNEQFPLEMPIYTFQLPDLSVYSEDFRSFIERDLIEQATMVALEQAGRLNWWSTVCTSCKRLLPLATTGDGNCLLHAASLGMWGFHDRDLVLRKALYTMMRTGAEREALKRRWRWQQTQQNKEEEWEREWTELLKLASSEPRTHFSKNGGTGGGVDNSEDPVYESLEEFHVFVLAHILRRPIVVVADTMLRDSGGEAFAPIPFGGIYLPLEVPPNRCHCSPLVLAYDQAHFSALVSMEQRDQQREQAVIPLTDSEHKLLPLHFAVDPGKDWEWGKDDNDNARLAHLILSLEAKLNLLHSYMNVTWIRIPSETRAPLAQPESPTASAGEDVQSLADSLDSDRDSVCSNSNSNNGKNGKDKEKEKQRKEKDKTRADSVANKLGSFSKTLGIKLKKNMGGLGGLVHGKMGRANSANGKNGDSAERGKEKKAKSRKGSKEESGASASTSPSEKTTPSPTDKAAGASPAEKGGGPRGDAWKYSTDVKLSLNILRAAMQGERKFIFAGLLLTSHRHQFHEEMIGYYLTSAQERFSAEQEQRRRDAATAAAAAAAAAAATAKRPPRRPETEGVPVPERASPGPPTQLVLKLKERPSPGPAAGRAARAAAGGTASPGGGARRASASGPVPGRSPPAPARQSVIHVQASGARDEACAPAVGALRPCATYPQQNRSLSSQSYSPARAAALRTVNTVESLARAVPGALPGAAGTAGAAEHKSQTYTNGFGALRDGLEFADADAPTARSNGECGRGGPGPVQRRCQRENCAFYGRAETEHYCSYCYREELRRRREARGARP
Outline: as §1

UniProt Q9P2H5 = target: T3, UniProt Q9P2H5
T3 sequence (whole entry): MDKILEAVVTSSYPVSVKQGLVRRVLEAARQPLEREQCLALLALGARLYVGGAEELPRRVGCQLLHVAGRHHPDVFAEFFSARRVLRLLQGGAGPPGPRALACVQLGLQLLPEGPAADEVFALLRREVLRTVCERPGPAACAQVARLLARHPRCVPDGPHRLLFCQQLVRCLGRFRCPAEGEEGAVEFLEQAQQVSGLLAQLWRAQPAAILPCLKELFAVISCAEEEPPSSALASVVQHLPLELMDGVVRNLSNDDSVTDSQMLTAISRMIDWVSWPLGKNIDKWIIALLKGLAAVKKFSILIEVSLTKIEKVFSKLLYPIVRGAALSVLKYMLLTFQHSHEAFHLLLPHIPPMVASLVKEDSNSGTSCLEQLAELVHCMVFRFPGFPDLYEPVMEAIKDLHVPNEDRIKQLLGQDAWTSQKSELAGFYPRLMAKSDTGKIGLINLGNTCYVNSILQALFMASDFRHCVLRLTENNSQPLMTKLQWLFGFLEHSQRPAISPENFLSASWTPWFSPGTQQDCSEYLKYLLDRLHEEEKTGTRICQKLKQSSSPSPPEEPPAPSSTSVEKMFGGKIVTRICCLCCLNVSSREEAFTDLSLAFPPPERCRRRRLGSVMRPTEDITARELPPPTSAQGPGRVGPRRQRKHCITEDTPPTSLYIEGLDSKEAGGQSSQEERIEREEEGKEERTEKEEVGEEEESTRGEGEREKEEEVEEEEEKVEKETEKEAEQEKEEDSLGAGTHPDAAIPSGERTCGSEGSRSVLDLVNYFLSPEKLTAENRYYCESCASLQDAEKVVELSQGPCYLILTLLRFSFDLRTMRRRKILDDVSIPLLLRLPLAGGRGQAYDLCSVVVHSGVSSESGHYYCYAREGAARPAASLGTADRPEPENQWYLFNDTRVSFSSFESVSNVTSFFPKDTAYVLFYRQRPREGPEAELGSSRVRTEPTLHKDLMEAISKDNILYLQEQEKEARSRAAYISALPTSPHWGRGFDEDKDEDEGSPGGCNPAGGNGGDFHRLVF
Outline: as §1

UniProt Q9UGI0 = target: T4, UniProt Q9UGI0
T4 sequence (whole entry): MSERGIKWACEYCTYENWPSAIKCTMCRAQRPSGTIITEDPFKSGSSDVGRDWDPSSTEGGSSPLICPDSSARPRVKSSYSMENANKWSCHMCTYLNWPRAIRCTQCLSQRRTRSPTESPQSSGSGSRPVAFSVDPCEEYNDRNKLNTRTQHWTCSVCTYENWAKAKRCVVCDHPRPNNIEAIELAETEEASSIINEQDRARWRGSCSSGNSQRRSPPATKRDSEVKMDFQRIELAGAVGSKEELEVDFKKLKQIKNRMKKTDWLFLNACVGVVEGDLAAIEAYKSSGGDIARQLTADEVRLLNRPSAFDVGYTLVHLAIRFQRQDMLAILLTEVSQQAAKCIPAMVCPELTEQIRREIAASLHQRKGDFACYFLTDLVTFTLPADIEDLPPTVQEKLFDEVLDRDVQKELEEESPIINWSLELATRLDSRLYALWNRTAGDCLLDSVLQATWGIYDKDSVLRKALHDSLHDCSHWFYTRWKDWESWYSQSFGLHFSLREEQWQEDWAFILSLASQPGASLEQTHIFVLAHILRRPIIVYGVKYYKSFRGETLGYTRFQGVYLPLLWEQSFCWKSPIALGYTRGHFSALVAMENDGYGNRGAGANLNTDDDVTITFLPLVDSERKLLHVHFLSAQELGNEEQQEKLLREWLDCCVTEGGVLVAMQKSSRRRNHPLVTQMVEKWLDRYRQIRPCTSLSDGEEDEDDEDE
Outline: as §1

YOD1 = target: T5, YOD1 (UniProt Q5VVQ6)
T5 sequence (whole entry): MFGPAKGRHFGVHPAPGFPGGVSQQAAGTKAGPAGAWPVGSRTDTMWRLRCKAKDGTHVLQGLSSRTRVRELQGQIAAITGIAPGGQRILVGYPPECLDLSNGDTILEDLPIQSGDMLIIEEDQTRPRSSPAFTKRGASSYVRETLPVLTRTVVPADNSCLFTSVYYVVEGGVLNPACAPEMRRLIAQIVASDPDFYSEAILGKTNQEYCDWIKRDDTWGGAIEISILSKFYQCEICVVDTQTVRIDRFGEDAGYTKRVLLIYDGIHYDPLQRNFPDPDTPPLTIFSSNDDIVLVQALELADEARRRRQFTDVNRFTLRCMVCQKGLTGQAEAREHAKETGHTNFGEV
Outline: as §1

Measured: log2 ratio of Biotin-Ahx-Ub-VS probe labelling

Sequence of UniProt P51784 (P51784 whole entry): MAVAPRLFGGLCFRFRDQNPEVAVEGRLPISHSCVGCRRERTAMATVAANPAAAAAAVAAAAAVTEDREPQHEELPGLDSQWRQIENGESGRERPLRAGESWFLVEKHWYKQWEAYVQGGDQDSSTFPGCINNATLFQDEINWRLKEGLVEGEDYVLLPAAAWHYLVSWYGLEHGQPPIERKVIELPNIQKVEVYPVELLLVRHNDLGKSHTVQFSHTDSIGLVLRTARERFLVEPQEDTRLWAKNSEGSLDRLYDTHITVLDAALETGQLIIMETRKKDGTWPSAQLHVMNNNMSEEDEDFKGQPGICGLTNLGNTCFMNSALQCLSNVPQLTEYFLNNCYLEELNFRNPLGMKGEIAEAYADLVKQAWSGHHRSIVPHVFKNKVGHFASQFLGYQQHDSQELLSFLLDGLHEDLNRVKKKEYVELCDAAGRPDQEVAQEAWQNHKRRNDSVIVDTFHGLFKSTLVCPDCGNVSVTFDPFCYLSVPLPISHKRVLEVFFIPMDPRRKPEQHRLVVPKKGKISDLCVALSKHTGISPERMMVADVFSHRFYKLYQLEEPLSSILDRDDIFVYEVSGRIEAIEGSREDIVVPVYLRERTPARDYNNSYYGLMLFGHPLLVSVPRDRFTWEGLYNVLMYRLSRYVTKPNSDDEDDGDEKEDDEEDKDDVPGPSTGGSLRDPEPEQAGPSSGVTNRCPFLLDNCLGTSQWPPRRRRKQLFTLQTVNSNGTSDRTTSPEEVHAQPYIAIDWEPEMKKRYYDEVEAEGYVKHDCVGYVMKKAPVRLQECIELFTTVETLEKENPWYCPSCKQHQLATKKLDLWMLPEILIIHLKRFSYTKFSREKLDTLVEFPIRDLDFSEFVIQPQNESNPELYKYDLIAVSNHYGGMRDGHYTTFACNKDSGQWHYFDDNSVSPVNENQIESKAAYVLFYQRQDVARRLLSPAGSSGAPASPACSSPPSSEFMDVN
Sequence of UniProt O00487 (O00487 whole entry): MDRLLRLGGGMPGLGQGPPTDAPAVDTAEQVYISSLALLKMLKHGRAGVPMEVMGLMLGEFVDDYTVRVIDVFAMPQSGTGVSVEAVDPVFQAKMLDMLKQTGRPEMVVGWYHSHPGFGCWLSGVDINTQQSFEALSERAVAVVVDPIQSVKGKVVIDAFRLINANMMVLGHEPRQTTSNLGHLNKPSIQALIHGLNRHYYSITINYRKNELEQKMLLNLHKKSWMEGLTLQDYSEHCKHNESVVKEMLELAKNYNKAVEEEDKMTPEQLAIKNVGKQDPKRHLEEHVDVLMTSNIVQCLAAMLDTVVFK
Sequence of USP9X (Q93008 whole entry, the tested form may be a part): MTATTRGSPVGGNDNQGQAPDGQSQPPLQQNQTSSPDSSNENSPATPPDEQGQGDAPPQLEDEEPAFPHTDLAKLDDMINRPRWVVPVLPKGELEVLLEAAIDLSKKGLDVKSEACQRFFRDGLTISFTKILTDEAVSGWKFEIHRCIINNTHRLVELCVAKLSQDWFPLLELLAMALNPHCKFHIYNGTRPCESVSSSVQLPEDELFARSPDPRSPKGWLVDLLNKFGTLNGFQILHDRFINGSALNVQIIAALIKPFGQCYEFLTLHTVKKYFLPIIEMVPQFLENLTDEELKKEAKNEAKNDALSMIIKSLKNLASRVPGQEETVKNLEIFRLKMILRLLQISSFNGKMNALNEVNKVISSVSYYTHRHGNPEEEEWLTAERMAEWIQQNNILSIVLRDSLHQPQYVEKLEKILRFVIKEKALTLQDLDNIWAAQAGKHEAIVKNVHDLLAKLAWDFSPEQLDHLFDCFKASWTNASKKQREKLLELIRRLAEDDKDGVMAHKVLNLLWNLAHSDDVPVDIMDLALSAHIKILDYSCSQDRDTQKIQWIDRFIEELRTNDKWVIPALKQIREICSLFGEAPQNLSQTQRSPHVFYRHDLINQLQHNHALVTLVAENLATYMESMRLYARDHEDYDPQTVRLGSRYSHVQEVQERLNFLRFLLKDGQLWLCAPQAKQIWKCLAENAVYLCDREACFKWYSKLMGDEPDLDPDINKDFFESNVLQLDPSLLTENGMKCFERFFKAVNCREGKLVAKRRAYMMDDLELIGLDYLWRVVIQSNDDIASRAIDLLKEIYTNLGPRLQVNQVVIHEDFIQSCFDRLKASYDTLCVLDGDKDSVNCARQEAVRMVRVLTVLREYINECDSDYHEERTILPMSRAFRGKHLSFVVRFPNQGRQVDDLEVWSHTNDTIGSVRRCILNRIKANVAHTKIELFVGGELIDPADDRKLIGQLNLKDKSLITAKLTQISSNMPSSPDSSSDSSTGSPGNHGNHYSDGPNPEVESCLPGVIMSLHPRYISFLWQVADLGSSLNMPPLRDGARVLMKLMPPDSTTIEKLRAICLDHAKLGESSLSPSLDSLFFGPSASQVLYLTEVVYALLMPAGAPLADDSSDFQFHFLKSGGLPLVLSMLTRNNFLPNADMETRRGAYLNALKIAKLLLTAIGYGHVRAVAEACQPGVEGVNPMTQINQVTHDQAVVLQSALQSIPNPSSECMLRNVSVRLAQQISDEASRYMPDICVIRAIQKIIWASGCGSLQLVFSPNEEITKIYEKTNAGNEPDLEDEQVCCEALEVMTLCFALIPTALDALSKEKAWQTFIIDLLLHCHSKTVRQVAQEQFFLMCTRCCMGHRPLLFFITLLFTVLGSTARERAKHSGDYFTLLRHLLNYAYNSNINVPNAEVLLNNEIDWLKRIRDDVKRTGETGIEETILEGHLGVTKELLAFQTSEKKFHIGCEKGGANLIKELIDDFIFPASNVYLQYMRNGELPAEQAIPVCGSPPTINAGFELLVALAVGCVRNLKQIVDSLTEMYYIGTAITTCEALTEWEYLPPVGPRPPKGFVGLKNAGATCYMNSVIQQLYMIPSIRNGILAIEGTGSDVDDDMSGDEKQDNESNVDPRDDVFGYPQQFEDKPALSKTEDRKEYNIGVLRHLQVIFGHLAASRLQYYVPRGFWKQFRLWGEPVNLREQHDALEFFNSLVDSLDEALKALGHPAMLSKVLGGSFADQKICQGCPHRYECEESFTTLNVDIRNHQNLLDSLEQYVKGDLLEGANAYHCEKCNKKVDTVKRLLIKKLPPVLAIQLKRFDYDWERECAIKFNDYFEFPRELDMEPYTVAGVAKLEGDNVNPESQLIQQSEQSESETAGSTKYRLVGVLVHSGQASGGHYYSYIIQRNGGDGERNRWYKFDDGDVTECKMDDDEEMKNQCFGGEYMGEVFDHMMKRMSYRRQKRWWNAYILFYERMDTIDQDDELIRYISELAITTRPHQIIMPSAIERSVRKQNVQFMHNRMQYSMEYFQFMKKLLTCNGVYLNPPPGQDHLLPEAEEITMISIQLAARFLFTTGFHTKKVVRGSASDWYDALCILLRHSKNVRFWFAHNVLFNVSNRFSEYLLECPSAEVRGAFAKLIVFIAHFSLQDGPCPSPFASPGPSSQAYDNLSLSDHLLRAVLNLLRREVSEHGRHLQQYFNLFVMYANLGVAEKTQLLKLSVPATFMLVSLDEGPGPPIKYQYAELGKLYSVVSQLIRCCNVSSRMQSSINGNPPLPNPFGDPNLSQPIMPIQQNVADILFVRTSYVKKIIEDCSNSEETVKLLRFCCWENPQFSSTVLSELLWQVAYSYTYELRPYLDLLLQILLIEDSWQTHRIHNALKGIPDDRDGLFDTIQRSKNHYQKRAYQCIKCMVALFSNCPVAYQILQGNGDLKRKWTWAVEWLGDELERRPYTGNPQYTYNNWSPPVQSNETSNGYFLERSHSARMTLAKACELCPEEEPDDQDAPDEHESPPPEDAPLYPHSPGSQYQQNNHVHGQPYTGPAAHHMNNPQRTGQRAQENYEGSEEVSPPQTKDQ

Cc1ccc(CNC(=O)CCl)nc1C.Cl
inactive: USP9X 0.0101 | UniProt O00487 -0.156 | UniProt O00507 -0.661 | UniProt P51784 0.353 | UniProt Q5T2D3 -0.0639 | UniProt Q8TE49 -0.343 | UniProt Q9P2H5 0.102 | UniProt Q9UGI0 -0.161 | YOD1 -0.259
